# Most compounds without a hit are left out; they make up all but 1.2% or so of the library.
# RXFP1 antagonist – blocks the human relaxin receptor RXFP1 | HEK293-RXFP1, relaxin-stimulated cAMP HTRF, 30 min; hits give low values | activity change, negative = inhibition, % at 57.5 µM | 350,000 compounds, 0.59% hits;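 active = activity change of -60% or lower, but not beyond a set lower limit; inconclusive = change between -60% and -40%, or beyond the set limit; inactive = change above -40%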; also: % is scaled to controls: 0 for no effect and ±100 for the full control effect
# Target sequence (Q9HBX9 whole entry, looked up): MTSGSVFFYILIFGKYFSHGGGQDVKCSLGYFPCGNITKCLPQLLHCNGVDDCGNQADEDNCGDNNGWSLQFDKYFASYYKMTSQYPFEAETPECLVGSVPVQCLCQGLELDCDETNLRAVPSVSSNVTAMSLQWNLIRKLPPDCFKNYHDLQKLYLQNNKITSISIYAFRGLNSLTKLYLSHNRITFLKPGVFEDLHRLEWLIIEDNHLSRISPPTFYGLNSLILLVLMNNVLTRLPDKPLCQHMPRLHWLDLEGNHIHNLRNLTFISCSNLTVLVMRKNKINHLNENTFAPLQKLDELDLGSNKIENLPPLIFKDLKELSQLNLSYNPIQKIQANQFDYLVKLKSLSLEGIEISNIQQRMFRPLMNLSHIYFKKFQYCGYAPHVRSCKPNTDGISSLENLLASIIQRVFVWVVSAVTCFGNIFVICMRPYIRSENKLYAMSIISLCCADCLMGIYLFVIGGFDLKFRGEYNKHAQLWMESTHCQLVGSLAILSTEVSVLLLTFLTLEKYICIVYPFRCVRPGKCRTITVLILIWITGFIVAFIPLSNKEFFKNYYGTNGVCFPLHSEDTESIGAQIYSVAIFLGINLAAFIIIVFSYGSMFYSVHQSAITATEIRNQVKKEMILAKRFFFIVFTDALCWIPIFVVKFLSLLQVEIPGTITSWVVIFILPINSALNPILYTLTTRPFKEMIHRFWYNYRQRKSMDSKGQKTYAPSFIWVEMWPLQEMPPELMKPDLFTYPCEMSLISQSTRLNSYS
# RXFP1 ag – agonists of human relaxin receptor RXFP1; Q9HBX9; AID 2676; Potency, µM (highest dose often 57.5 µM), for the others: top-dose activation, hits mostly activators; 370,000 compounds, 0.3% hits; HEK293T-RXFP1 cAMP TR-FRET, 30 min; response scale: percent of porcine relaxin response, buffer zero; also: potency is read from the fitted curve at half-maximal effect; % is scaled to controls: 0 for no effect and ±100 for the full control effect; nearly all actives have a fitted effect of over 60% in size
#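 HEK293 cells stably expressing RXFP1, treated 30 min at 37C with compounds plus PDE4 inhibitor Ro 20174; cAMP measured by HTRF TR-FRET. Normalized to buffer and 29 nM porcine relaxin; EC50 by Hill fit.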
# gsp antagonist – gsp mutant antagonism; Potency, µM (titrated, usually from 76.9 µM), for inactives: at the top dose activity change, negative = inhibition, hits mostly inhibitors; 340,000 compounds, 0.4% hits; gsp-mutant cells, cAMP HTRF, 30 min; calls by dose curve; cell line not stated here;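 also: intracellular cAMP measured with PDE inhibitor Ro 20-1724 present during compound exposure; potency is read from the fitted curve at half-maximal effect; % is scaled to controls: 0 for no effect and ±100 for the full control effect; nearly all actives have a fitted effect of over 65% in size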
#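 Measurement of cellular cAMP by homogeneous time-resolved fluorescence following a 30 min compound exposure at 37C. The PDE inhibitor […] was present throughout; the assay buffer was DPBS with 0.05% BSA and 0.005% Tween 20.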
# gsp ag – activates gsp, the McCune-Albright syndrome mutation; AID 624287; gsp mutant cells, cAMP HTRF, 30 min; 340,000 compounds, 0.13% hits; Potency, µM (highest dose often 76.9 µM), for the others: at the top dose activation (cAMP increase), most hits filed as activators; active = well fitted activation curve with a large enough effect; inconclusive = small, poorly fitted or top-dose-only effect, or another doubt; inactive = no such curve, though single readings can be large or run the other way; cell line not stated here;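 also: phosphodiesterase inhibitor Ro 20-1724 added with compounds to block cAMP breakdown; potency is read from the fitted curve at half-maximal effect; nearly all actives have a fitted effect of over 60% in size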
#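 Cells in DMEM/10% FBS with G418 were pretreated with compounds in DMSO plus […] (300 uM stock) for 30 min at 37C. cAMP was measured by HTRF (cAMP-d2 plus anti-cAMP antibody-K) after 30 min at room temperature.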
# MmCpn inh – inhibitors of Methanococcus maripaludis chaperonin TRiC (MmCpn); purified Mm-Cpn ATPase, ADP Transcreener TR-FRET; Potency, µM (titrated, usually from 76.9 µM), for the others: top-dose activity, negative = inhibition, usual class: inhibitors; 330,000 compounds, 0.031% hits; AID 504842; also: potency is read from the fitted curve at half-maximal effect; % is scaled to controls: 0 for no effect and ±100 for the full control effect; nearly all actives have a fitted effect of over 80% in size
#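 Compound-treated chaperonin, 25 nM final, turns over 10 uM ATP at 37°C for 30 min following a 10 min preincubation; ADP generated competes with ADP-d2 for Eu-cryptate antibody, lowering FRET.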
# CCT chaperon mod – changes cytosolic chaperonin activity. purified chaperonin ATPase assay, HTRF ADP detection, 30 min. activity change, % (no concentration beside the values), hits read low. 360,000 compounds, 0.3% hits. AID 651819; in the data active = activity change below about -30%; also: % is scaled to controls: 0 for no effect and ±100 for the full control effect
#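 Nucleotide hydrolysis assay: TRiC at 20–40 nM final (set by batch activity) with 10 uM ATP, 30 min at 37 °C, in presence of 76 uM compound. Detection by competitive ADP HTRF, 30 min ambient.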
# * marks the source's active call; other numbers are inactive results; ? = inconclusive; . = no result given; [ ] = another dose, or the depositor's remark. Unless noted, calls follow the shape of the dose curve; as a rule, active = well fitted curve in the direction sought with a large enough effect; inconclusive = small, poorly fitted or top-dose-only effect, or another doubt; inactive = no such curve, though single readings can be large; an effect the other way counts as inactive or inconclusive.
SMILES,RXFP1 antagonist,RXFP1 ag,gsp antagonist,gsp ag,MmCpn inh,CCT chaperon mod
Cc1ccc(Cn2c(C)c3cnn(CC(=O)N4CCN(c5cc(C)ccc5C)CC4)c(=O)c3c2C)cc1,-27,-1%,.,.,.,.
Cc1ccc(NC(=O)c2nc(S(C)(=O)=O)ncc2N(Cc2ccccc2)Cc2ccco2)c(C)c1,-11,0%,.,.,.,.
Cc1ccc(S(=O)(=O)N(CC(=O)NCCc2ccc(Cl)cc2)c2ccccc2C)cc1,.,2%,.,.,.,.
O=C(CCCCCn1c(=S)[nH]c2ccc(N3CCOCC3)cc2c1=O)NCc1ccc2c(c1)OCO2,?,?,-10%,13%[15.4 µM],0%,-57*
CCc1ccc(N(C(=O)c2snc(C(N)=O)c2N)C(C(=O)NCC2CCCO2)c2cccs2)cc1 (stereo not given),?,-2%,?,-24%,-1%,2
COc1ccccc1-n1c(SCC(=O)Nc2cccc(S(N)(=O)=O)c2)nc2ccccc2c1=O,0,1%,.,3%[15.4 µM],3%,0
COC(=O)c1sc2cccc(F)c2c1S(=O)(=O)N1CCN(c2cccc(OC)c2)CC1,-9,0%,.,.,.,.
CCc1nnc(NC(=O)CSc2nnc(-c3ccccc3O)o2)s1,1,-1%,-3%,-12%[15.4 µM],2%,-56*
CC1CC(C)CN(C(=O)c2cc3ccccc3o2)C1 (stereo not given),-9,1%,-4%,-3%[15.4 µM],2%,-1
CN(CC(=O)Nc1ccc(F)c(F)c1F)C(=O)CCc1nc2sc3c(c2c(=O)[nH]1)CCCC3,-63*,3%,-5%,18%[15.4 µM],?,-1
CN1C(=O)S/C(=C/c2ccccc2OCc2ccc(C(=O)O)cc2)C1=O,4,1%,32µM*,-2%[15.4 µM],-1%,-3
Cc1cccc(C2=NN(c3ccccc3)[C@@H](C(=O)N3CCOC3=O)[C@@H]2c2ccc(F)cc2)c1,.,.,-17%,.,32µM*,0
CC(=O)Nc1nonc1-c1nc2ccccc2n1Cc1ccccc1Br,-8,9%,.,.,.,.
CCOC(=O)c1cnc2ccc(C)cc2c1Nc1ccc(N2CCOCC2)cc1,-101*,1%,?,-14%,-2%,-2
CN(c1ccccc1)S(=O)(=O)c1cccc(C(=O)OCC(=O)NCc2ccco2)c1,-4,1%,4%,-2%[15.4 µM],1%,-1
CCN1C(=O)[C@H]2[C@@H](c3ccc(-c4ccc(Cl)c(Cl)c4)c(OC)c3)N[C@@](Cc3ccccc3)(C(=O)OC)[C@H]2C1=O,.,-1%,-8%,-36%,-2%,-58*
Cc1nn(C)c(Cl)c1S(=O)(=O)N[C@@H](c1ccccc1)[C@]1(C)C[C@H]1[C@@H](C)C(=O)Nc1ccc2ccccc2c1,.,0%,-9%,-27%,-1%,-70*
CCOc1cc(C(=O)OC(C)C(=O)Nc2ncc(Cl)cc2Cl)ccc1OCC(=O)N1CCOCC1 (stereo not given),-1,1%,50µM*,-10%,-1%,-3
O=C(COc1cccnc1[N+](=O)[O-])N1CCN(S(=O)(=O)c2ccccc2)CC1,7,-4%,50µM*,10%,1%,-2
CCn1c(=S)[nH]c2c(c1=O)C(C)(C)Cc1ccccc1-2,14,16µM*,34%,2.8µM*,-7%,-2
CN(Cc1ccc(F)cc1)S(=O)(=O)c1nnc(NC(=O)c2ccccc2Cl)s1,-38,23%,.,.,.,.
Cc1ccc(Sc2c([N+](=O)[O-])c(=O)n(C)c3ccccc23)cc1,-18,4%,?,7%,-1%,-2
O=C(c1cccc(NS(=O)(=O)c2ccccc2)c1)N1CCN(c2ccccc2)CC1,-117*,-1%,-18%,24%[15.4 µM],-1%,0
Cc1cc(C)c(SSc2nnnn2-c2ccccc2)c(C)c1,-2,.,.,?,.,-38*
COc1ccc(CNC(=O)Cn2cnc3c(=O)n(C)c(=O)n(C)c32)cc1,14,18%,6%,18µM*,1%,0
O=C(Nc1ccc(N2CCN(C(=O)c3ccccc3F)CC2)cc1)c1cncc(Br)c1,-82*,-3%,?,-13%,1%,1
CCN1C(=O)[C@H]2[C@@H](c3ccc(-c4cccc(Cl)c4)cc3)N[C@@](Cc3ccccc3)(C(=O)OC)[C@H]2C1=O,.,1%,-21%,.,-7%,-3
CC1=C(C)/C(=N\OS(=O)(=O)c2ccccc2)C=CC1=O,-114*,-3%,?,4%,0%,-1

# Assay outcomes as filed in PubChem.
